# Measurements reported in ChEMBL document CHEMBL1961873, “Compounds: GSK PKIS; Assays: Nanosyn kinase panel” (2012).
# Legend:
# [1] = molecular target: Glycogen synthase kinase-3 beta (Homo sapiens) (UniProt P49841); details: at 1 µM;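 note: reported values are mean percent inhibition of GSK3B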
# [2] = molecular target: Homeodomain-interacting protein kinase 1 (Homo sapiens) (UniProt Q86Z02); details: at 0.1 µM
# [3] = molecular target: Homeodomain-interacting protein kinase 1 (Homo sapiens) (UniProt Q86Z02); details: at 1 µM
# [4] = molecular target: T1, Homeodomain-interacting protein kinase 4 (Homo sapiens) (UniProt Q8NE63); details: at 0.1 µM
# T1 sequence (whole entry): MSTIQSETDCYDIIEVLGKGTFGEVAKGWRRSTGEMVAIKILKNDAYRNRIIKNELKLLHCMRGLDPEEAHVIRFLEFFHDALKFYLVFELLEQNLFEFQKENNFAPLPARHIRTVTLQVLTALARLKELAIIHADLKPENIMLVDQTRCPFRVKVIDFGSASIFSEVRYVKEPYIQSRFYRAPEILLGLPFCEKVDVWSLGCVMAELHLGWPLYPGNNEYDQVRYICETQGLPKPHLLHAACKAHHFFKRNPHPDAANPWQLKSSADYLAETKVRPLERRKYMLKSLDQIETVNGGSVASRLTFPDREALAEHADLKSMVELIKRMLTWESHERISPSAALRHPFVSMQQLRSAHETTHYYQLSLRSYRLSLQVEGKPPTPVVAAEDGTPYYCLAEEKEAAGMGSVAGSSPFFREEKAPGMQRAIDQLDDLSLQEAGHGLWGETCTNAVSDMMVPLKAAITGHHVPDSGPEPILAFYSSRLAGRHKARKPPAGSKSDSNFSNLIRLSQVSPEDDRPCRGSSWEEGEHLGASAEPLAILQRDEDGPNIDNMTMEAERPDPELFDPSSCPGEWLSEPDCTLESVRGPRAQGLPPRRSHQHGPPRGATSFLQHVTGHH
# [5] = molecular target: T1, Homeodomain-interacting protein kinase 4 (Homo sapiens); details: at 1 µM
# [6] = molecular target: Mitogen-activated protein kinase 9 (Homo sapiens) (UniProt P45984); details: at 0.1 µM
# [7] = molecular target: Mitogen-activated protein kinase 9 (Homo sapiens) (UniProt P45984); details: at 1 µM
# [8] = molecular target: Mitogen-activated protein kinase 1 (Homo sapiens) (UniProt P28482); details: at 0.1 µM
# [9] = molecular target: Mitogen-activated protein kinase 1 (Homo sapiens) (UniProt P28482); details: at 1 µM
# [10] = molecular target: Mitogen-activated protein kinase 3 (Homo sapiens) (UniProt P27361); details: at 0.1 µM;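 note: each value is a mean inhibition figure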
# Chain of Mitogen-activated protein kinase 3 (Homo sapiens) (P27361 whole entry): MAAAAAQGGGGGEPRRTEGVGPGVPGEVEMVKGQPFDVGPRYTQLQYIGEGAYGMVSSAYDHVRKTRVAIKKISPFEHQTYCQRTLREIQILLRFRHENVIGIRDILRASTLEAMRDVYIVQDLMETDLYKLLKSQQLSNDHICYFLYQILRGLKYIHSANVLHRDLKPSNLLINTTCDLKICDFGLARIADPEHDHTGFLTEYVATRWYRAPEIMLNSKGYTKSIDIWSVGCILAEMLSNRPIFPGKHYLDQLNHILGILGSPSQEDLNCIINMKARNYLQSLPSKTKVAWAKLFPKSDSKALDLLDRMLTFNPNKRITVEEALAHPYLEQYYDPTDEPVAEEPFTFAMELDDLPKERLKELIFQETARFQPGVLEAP
# Chain of Mitogen-activated protein kinase 1 (Homo sapiens) (P28482 whole entry): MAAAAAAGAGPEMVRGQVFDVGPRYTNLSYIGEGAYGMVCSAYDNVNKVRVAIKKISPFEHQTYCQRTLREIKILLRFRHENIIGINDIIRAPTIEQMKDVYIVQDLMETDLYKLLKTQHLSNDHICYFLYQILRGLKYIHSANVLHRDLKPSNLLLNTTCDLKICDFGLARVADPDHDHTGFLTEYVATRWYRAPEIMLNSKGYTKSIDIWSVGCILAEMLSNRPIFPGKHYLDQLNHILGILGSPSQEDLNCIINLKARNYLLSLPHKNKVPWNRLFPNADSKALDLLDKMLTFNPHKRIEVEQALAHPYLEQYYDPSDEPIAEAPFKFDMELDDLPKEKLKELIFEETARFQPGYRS
# Chain of Homeodomain-interacting protein kinase 1 (Homo sapiens) (Q86Z02 whole entry, looked up): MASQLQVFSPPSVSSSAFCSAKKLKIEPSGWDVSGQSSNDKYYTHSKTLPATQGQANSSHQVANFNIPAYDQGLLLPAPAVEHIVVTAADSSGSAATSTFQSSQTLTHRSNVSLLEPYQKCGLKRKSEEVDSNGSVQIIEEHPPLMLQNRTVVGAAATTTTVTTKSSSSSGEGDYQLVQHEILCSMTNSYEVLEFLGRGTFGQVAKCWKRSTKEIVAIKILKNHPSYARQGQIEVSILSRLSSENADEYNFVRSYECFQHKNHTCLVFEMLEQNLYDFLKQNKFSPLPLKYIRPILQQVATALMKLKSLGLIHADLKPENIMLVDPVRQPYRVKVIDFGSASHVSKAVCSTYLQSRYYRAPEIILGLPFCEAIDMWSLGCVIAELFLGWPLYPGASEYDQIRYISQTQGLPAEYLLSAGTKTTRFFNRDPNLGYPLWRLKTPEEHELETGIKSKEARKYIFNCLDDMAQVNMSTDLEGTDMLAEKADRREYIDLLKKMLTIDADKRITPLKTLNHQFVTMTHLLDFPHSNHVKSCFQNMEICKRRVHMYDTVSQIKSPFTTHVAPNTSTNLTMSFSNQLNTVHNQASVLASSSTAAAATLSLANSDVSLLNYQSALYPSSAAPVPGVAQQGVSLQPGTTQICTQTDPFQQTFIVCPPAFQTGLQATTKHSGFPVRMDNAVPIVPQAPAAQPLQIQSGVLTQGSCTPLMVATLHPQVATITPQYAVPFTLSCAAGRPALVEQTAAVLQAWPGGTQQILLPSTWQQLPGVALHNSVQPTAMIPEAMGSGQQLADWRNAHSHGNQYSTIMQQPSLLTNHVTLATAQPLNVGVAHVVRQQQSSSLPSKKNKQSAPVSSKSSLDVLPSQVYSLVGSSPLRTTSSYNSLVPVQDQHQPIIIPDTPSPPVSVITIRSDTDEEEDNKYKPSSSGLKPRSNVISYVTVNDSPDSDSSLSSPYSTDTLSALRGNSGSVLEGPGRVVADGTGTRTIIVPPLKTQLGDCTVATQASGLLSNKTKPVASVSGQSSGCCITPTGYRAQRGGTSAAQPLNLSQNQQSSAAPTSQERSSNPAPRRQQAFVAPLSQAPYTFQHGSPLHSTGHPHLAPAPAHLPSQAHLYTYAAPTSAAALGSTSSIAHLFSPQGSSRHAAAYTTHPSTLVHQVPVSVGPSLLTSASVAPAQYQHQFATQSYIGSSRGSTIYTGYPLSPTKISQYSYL
# Chain of Mitogen-activated protein kinase 9 (Homo sapiens) (P45984 whole entry, looked up): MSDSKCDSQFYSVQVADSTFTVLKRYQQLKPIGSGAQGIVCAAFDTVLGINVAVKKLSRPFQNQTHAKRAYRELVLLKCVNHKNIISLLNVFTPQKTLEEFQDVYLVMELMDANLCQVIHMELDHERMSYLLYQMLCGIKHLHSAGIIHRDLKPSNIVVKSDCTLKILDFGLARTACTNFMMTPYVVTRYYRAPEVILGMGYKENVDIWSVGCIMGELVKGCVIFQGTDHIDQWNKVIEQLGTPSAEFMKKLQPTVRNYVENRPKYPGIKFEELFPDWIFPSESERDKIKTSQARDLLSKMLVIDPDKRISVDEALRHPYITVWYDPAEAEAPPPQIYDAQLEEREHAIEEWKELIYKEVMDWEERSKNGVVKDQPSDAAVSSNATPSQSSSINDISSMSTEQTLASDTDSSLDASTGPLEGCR
# Chain of Glycogen synthase kinase-3 beta (Homo sapiens) (P49841 whole entry, looked up): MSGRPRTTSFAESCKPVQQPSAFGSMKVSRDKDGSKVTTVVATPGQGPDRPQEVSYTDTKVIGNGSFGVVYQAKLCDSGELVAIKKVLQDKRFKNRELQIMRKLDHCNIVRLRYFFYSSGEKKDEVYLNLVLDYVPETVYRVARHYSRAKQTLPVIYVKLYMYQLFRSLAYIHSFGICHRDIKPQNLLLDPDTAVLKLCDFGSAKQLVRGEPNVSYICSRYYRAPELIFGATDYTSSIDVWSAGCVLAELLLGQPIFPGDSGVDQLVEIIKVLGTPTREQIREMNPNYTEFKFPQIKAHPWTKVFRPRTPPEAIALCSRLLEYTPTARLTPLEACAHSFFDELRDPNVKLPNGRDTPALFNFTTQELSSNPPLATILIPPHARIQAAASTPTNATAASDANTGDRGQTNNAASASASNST
Structure (SMILES),inhibition [1],inhibition [2],inhibition [3],inhibition [4],inhibition [5],inhibition [6],inhibition [7],inhibition [8],inhibition [9],inhibition [10]
CS(=O)(=O)CCN(CC#N)Cc1ccc(-c2ccc3ncnc(Nc4ccc(OCc5cccc(F)c5)c(Cl)c4)c3c2)o1,-0.38%,-6.53%,-4.34%,0.31%,2.79%,-0.56%,2.18%,3.93%,1.9%,1.67%
CCn1c(-c2nonc2N)nc2c(C#CC(C)(C)O)nc(OC[C@@H](N)c3ccccc3)cc21,76%,1.19%,13.3%,1.04%,8.34%,-0.01%,-0.83%,-1.1%,3.38%,-3.17%
CCn1c(-c2nonc2N)nc2cncc(C(=O)N3CC[C@H](N)C3)c21,12.1%,1.36%,8.14%,0.99%,3%,8.24%,9.12%,4.87%,7.62%,3.48%
CCn1c(-c2nonc2N)nc2cnc(Oc3cccc(NC(=O)c4ccc(OCCN5CCOCC5)cc4)c3)cc21,53.9%,1.81%,11.5%,0.11%,10.4%,3.93%,5.85%,3.22%,4.07%,2.43%
CS(=O)(=O)CCNCc1ccc(-c2ccc3ncnc(Nc4ccc(OCc5cccc(F)c5)c(C(F)(F)F)c4)c3c2)o1,-0.18%,-1.8%,-2.73%,-1.19%,-0.51%,5.87%,4.78%,5.04%,5.42%,2.83%
COC(=O)Nc1nc2cc(Oc3ccc(NC(=O)Nc4cccc(C(=O)O)c4)cc3)ccc2[nH]1,2.13%,-2.08%,0.32%,0.29%,3.06%,-0.11%,-0.13%,0.56%,0.1%,0.92%
CCn1c(-c2nonc2N)nc2cncc(C(=O)N3CCNCC3)c21,1.94%,-1.03%,0.35%,-0.43%,0.6%,5.31%,8.83%,8.16%,7.48%,6.65%
Cn1cc(C=C2C(=O)Nc3cccnc32)c2ccccc21,8.9%,-0.99%,13.8%,1.64%,15.2%,3.04%,6.24%,2.02%,2.73%,2.22%
COc1cc2ncn(-c3cc(O[C@@H](C)c4ccccc4Cl)c(C(N)=O)s3)c2cc1OC,5.97%,-0.99%,4.95%,2.88%,22.1%,2.45%,8.24%,5.66%,6.55%,4.78%
CC1=C(C(=O)Nc2ccc3[nH]ncc3c2)C(c2ccc(F)cc2)NC(=O)N1 (configuration not stated),1.6%,-0.95%,-0.69%,-0.2%,-0.66%,1.75%,0.78%,1.62%,4.83%,2.23%
Cc1ccc(C(=O)NC2CCCCC2)cc1-c1ccc(C(=O)NCC2CC2)cc1,0.33%,-0.44%,1.1%,1.23%,3.16%,5.74%,6.33%,3.78%,4.11%,2.55%
NS(=O)(=O)c1ccc(N/N=C2\C(=O)Nc3ccc(C(=O)NCCc4c[nH]cn4)cc32)cc1,86.6%,9.13%,48.9%,3.77%,20.2%,3.56%,9.28%,1.92%,17.6%,5.33%
CC1=C(C(=O)Nc2ccc3[nH]ncc3c2)C(c2ccc(Cl)c(Cl)c2)CC(=O)N1 (configuration not stated),4.85%,0.46%,-2.51%,1%,4.37%,1.22%,2.79%,3.85%,27.4%,2.47%
COc1cc2ncn(-c3cc(O[C@H](C)c4ccccc4Cl)c(C(N)=O)s3)c2cc1OC,23%,3.82%,12.1%,11.2%,30.2%,2.72%,3.88%,5.57%,4.8%,2.92%
COc1cccc(-n2ncc3c(N/N=C/c4cccc(F)c4)ncnc32)c1,72.7%,-2.11%,20.6%,0.87%,21.3%,1.23%,4.69%,1.94%,3.29%,1.61%
Nc1ncnc2occ(-c3ccc(NC(=O)Nc4cccc(C(F)(F)F)c4)cc3)c12,11%,5.73%,37.4%,67.4%,78.3%,3.31%,14.5%,4.78%,6.77%,4.22%
N#Cc1c(NC(=O)c2cccc3ccccc23)sc2c1CCCC2,6.89%,-2.43%,1.91%,-1.01%,2.45%,6.07%,25.4%,2.02%,3.91%,-0.53%
COc1cc(C)c(NC(=O)CN(C)C)cc1Nc1nc(Nc2cccc(F)c2C(N)=O)c2cc[nH]c2n1,0.98%,13.9%,60.6%,15.9%,63.4%,3.11%,12.6%,2.86%,4.47%,2.47%
Nc1nc(-c2ccccn2)c(-c2ccc3ncccc3n2)s1,8.29%,4.06%,10.3%,3.92%,10.1%,2.16%,2.28%,1.86%,2.54%,1.83%

Structure (SMILES),inhibition [1],inhibition [2],inhibition [3],inhibition [4],inhibition [5],inhibition [6],inhibition [7],inhibition [8],inhibition [9],inhibition [10]
CC1=C(C(=O)Nc2ccc3[nH]ncc3c2)C(c2ccc3ccccc3c2)CC(=O)N1 (configuration not stated),7.81%,1.49%,4.61%,1.02%,4.03%,0.73%,2.65%,5.52%,39.5%,3.92%
COc1ccc(-c2ccncc2)cc1C(N)=O,4.32%,-2.78%,3.84%,0.07%,4.19%,4.22%,5.45%,5.23%,6.46%,3.61%
CN(C)c1cc2c(Nc3ccc4nc(Cc5ccccc5)[nH]c4c3)ncnc2cn1,2.68%,0.23%,2.19%,2.51%,4.06%,10.2%,1.8%,4.86%,6.26%,3.48%
CC(=O)Nc1cccc(C#Cc2cncnc2Nc2ccc(OCc3cccc(F)c3)c(Cl)c2)n1,3.63%,1.74%,3.28%,0.85%,1.32%,-0.98%,-1.17%,-0.75%,-1.7%,-0.64%
c1cnn2ncc(-c3ccnc(Nc4ccc5c(c4)OCCO5)n3)c2c1,91%,86.2%,93%,42.3%,79.8%,12.8%,54.4%,6.5%,24%,6.55%
COc1ccc2cc(-c3c(-c4ccncc4)nc(-c4ccc([S+](C)[O-])cc4)n3C)ccc2c1 (configuration not stated),9.29%,-1.81%,1.99%,0.14%,-0.51%,1.55%,4.27%,1.94%,2.54%,4.68%
[O-][S+]1CCN(Cc2ccc(-c3ccc4ncnc(Nc5ccc(OCc6ccccc6)c(F)c5)c4c3)o2)CC1,1.56%,-3.01%,2.83%,1.06%,5.51%,4.53%,4.55%,0.52%,2.92%,1.89%
CCc1cccc(NC(=O)Nc2ccc(Oc3ccc4nc(NC(=O)OC)[nH]c4c3)cc2)c1,6.49%,1.47%,4.9%,7.33%,13.9%,2.67%,1.01%,2.12%,0.03%,2.25%
CCCN1CCC=C(c2ccc(Nc3nc(Nc4ccccc4C(N)=O)c4cc[nH]c4n3)c(C)c2)C1,17.1%,16.3%,59.6%,15.1%,56.5%,46.5%,84.9%,6.87%,29.5%,6.39%
COc1cc2ncn(-c3cc(OCc4ccccc4Cl)c(C(N)=O)s3)c2cc1OC,9.93%,0.06%,5.3%,7.28%,45.1%,2.23%,4.49%,0.95%,1.08%,-0.15%
Cc1nn(C)c2cc(N(C)c3ccnc(Nc4cccc(S(N)(=O)=O)c4)n3)ccc12,5.82%,-3.06%,-2.18%,-1.56%,4.09%,3.35%,10.2%,2.91%,4.88%,2.88%
COc1ccc(-c2nn3ncccc3c2-c2ccnc(Nc3ccc(Cl)c(C(F)(F)F)c3)n2)cc1,4.05%,-0.18%,-0.9%,1.05%,1.36%,1.72%,4.38%,3.47%,3.46%,4.84%
Fc1cccc(COc2ccc(Nc3ncnc4cc(-c5ccc[nH]5)sc34)cc2Cl)c1,1.92%,-5.52%,-2.5%,-1.95%,2.7%,2.73%,3.15%,3.5%,4.2%,0.89%
COc1cc2c(cc1Nc1nc(N3CCc4ccccc43)c3cc[nH]c3n1)N(C(=O)CN(C)C)CC2,0.72%,-1.15%,2.7%,1.42%,2.99%,1.11%,1.82%,0.85%,2.12%,2.89%
O=C1NC(=O)C(c2cccc(Cl)c2)=C1Nc1ccc(O)c(Cl)c1,,-2.68%,1.28%,-1.68%,0.62%,3.34%,1.38%,-0.66%,1.91%,2.05%
Nc1ncnc2occ(-c3ccc(NC(=O)Nc4cc(C(F)(F)F)cc(C(F)(F)F)c4)cc3)c12,7.52%,0.45%,11.7%,14.4%,63.3%,2.13%,6.77%,2.73%,1.95%,0.6%
COc1ccc(COc2ccc(Cc3cnc(N)nc3N)cc2OC)cc1,,-1.6%,0.13%,2.52%,4.49%,0.2%,0.51%,-1.03%,-0.13%,0.6%
Fc1cccc(COc2ccc(Nc3ncnc4sc(-c5cccs5)cc34)cc2Cl)c1,5.88%,-5.41%,2.04%,0.33%,1.31%,0.62%,1.01%,2.17%,1.6%,1.1%
CN1CCC(C(=O)Nc2n[nH]c3nnc(-c4ccccc4)cc23)CC1,,3.96%,9.2%,0.93%,4.44%,4.37%,5.52%,7.18%,5.71%,5.71%
